Results from PubChem BioAssay (NCI).
About 79,000 compounds went through this panel and 15% of them were active in at least one assay; those are over-represented in the sample as a whole. A number with no mark means an inactive call. The source made the active and inactive calls. Rule as the data show it: active = growth inhibition above about 70%; inactive = the rest.

Columns and labels:
[1] = NCI Yeast Anticancer Drug Screen. Data for the rad50 strain (AID 155);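 also: 0% = growth of vehicle-only cultures of the same strain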; conditions: S. cerevisiae rad50 strain growth inhibition; at 50.0 µM; hits give high values
Outline: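 Cells are treated with compound, grown, and their growth is then scored against vehicle-only cultures of the same repair-deficient yeast strain.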

[2] = NCI Yeast Anticancer Drug Screen. Data for the mec2-1 strain (AID 157); conditions: S. cerevisiae mec2-1 strain, at 50.0 µM, hits give high values
Outline: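 Compounds were applied to mec2-1 yeast cells. Their growth was then compared with that of vehicle-treated cultures to give growth inhibition.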

[3] = NCI Yeast Anticancer Drug Screen. Data for the sgs1 mgt1 strain (AID 161);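 also: 0% = growth of cultures given vehicle only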; conditions: S. cerevisiae sgs1 mgt1 strain, at 50.0 µM, hits give high values
Outline: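 Percent growth inhibition was derived by comparing compound-exposed mutant yeast with vehicle-exposed cultures. The strain carries alterations in DNA damage repair.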

[4] = NCI Yeast Anticancer Drug Screen. Data for the cln2 rad14 strain (AID 165);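 also: 0% = growth equal to vehicle treated cultures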; conditions: S. cerevisiae cln2 rad14 strain, at 50.0 µM, hits give high values
Outline: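 Strain: cln2 rad14 yeast, altered in cell cycle control and DNA damage repair. Read-out: growth inhibition vs vehicle.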

[5] = NCI Yeast Anticancer Drug Screen. Data for the bub3 strain (AID 167); conditions: S. cerevisiae bub3 mutant strain, at 50.0 µM, hits give high values
Outline: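 Part of a panel of yeast mutants defective in DNA damage repair or cell cycle regulation. Each strain is grown with compound, and inhibition is calculated relative to solvent-treated cultures.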

[6] = NCI Yeast Anticancer Drug Screen. Data for the mlh1 rad18 strain (AID 175); conditions: S. cerevisiae mlh1 rad18 strain growth inhibition; at 50.0 µM; hits give high values
Outline: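 A repair-deficient yeast strain is exposed to test compound, and growth is scored relative to vehicle-treated controls.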

SMILES | growth inhibition [1] | growth inhibition [2] | growth inhibition [3] | growth inhibition [4] | growth inhibition [5] | growth inhibition [6]
O=CC12c3ccccc3C(c3ccccc31)C1C(=O)NC(=O)C12 (stereo not drawn) | 1.65% | -1.05% | 7.6% | 31.1% | -18.3% | 6.65%
Clc1ccc(C2=NON(c3ncccn3)C3N=CC=CN23)cc1 (stereo not drawn) | 9.7% | -20.8% | 0.55% | -6.75% | 0.05% | 19%
COc1ccc2nc3cc(Cl)ccc3c(NCCNCC(C)(C)O)c2c1 | 23.4% | 15.8% | 18.5% | 63.8% | 27.1% | 22.1%
COc1ccccc1/C=C1\CCC(CCN2CCOCC2)C1=O (stereo not drawn) | 44.4% | 37.7% | 52.5% | 58.6% | 39.9% | 41.5%
c1ccc(COCCc2ccccn2)cc1 | -5.3% | -19.9% | -3.85% | -26.1% | -22.2% | -20.4%
O=C(O)/C=C/Sc1ccc(Cl)cc1 | 76% (active) | 32.5% | 79.3% (active) | 59.9% | 78% (active) | 78.4% (active)
CN1CCCS/C1=C1/SC(=S)N(c2ccccc2)C1=O | -16.8% | 13.8% | -5.85% | -5.75% | -28.1% | -17.4%
Cc1ccc2cc(N(C)C)ccc2[n+]1C | 29.9% | 24.1% | 39.9% | 34.4% | 22.2% | 30.8%
COc1ccc(-c2c(C(=O)O)cc(O)c3c(OC)c(OC)c(OC)cc23)cc1OC | -2.8% | 4% | -17.6% | -9.2% | 2.7% | 32.5%
COc1cc(/C=C2\Cc3ccccc3C2=O)cc(OC)c1OC | -13% | -14.8% | -15.8% | 18.3% | -14.1% | -13.1%
O=C(O)C1=C(C(=O)O)C2CCC1C2 | -25.1% | -33.5% | -23.2% | 2.65% | -11.8% | -14.4%
CC(=O)c1nc2ccccc2n1CC(=O)c1ccc(Cl)cc1 | -9.25% | 11.3% | 18.9% | 12.6% | 43.7% | -3.55%
Cn1c(=O)c2c(n(C)c1=O)[n+]([O-])c([N+]1([O-])CCOCC1)n2C | -3.85% | -6.3% | -0.6% | -24.9% | -4.15% | 3.2%
O=C(COc1ccccc1Cl)N1N=C(c2ccc(Cl)cc2)CC1(O)c1ccccc1 (stereo not drawn) | -17.9% | -7.2% | -43.2% | -0.85% | -25.8% | -16.9%
Cc1ccc(S(=O)(=O)SC(SCC(=O)c2ccc(Br)cc2)C(=O)c2ccc(Br)cc2)cc1 (stereo not drawn) | 26.6% | -10.4% | 33.5% | 19.9% | -0.15% | 13.2%
Cc1c(CCNC(=O)C(F)(F)F)ccc2c1[nH]c1ccccc12 | -3.3% | 3.05% | 11.8% | -41.4% | -2.4% | -5.95%
Nc1scc[n+]1CCC(=O)[O-] | -10.1% | 0.75% | 3.4% | -13.2% | -2.75% | -15.8%
O=C(CCl)Oc1cccc([N+](=O)[O-])c1 | 0.6% | -11.2% | -7.05% | -8.45% | -17.5% | -20.4%
CCCCCCCCCCCCCCCCC1=CC(=O)C=C(OC)C1=O | 13.4% | 1.45% | 23.4% | -36% | -0.15% | 15.6%

SMILES | growth inhibition [1] | growth inhibition [2] | growth inhibition [3] | growth inhibition [4] | growth inhibition [5] | growth inhibition [6]
COc1ccc2cc1Oc1cc3c(cc1OC)CC[N+](C)(C)C3Cc1ccc(cc1)Oc1c(OC)c(OC)cc3c1C(C2)[N+](C)(C)CC3 (stereo not drawn) | -29.4% | -16.4% | -46.2% | 10.8% | -22.9% | -19.3%
CCC(CC)(CC#N)C1CCCCC1 | -0.8% | -0.35% | -0.6% | -13.8% | -3.15% | -8.2%
O=C1[C@@H]2[C@@H](c3ccccc3)[C@]2(Cl)C(=O)[C@H]2[C@H](c3ccccc3)[C@@]12Cl | 6.9% | 4.15% | 1.1% | 8.75% | 3.8% | 32.8%
O=C(NC12CC3CC(CC(C3)C1)C2)C(=O)c1c[nH]c2ccc(Br)cc12 | -21.9% | -20.3% | -14.1% | -21.4% | -2.95% | -52.4%
CCCOc1ccc(C(=O)C(=O)c2ccccc2)cc1 | 13.4% | -0.2% | -3.95% | 0.8% | 11.4% | 7%
CC(Oc1ccccc1)C(=O)Nc1ccc(F)cc1 (stereo not drawn) | -1% | 9.5% | 17.8% | -11.1% | 35.9% | 17.6%
O=C(Nc1ccc(C(F)(F)F)cc1)NC(F)(F)F | -61.1% | -6.7% | -38.1% | -16.6% | -3.65% | -46.3%
CC1C2CC(C3(C)OCCO3)CCC2(C)CCC12OCCO2 (stereo not drawn) | 1.65% | 16.9% | 3.15% | 11.5% | 2.9% | 5.4%
CC(C)CC1=C(O)c2ccccc2C(=O)C1=O | 11% | -9.7% | -1.45% | -1.6% | 10.4% | -2.4%
OC1c2cc(Br)ccc2-c2c(F)cc(Br)cc21 (stereo not drawn) | 4.9% | -6.75% | -5.3% | 4.65% | 1.9% | -10.9%
Cc1cccc(C)c1C | 4.8% | -5% | 9.85% | -3.05% | -0.65% | -15.1%
CCOC(=O)/C(C#N)=C/c1ccnc2ccccc12 | -39.7% | -46.5% | -30.8% | -45.4% | -29.1% | -23.1%
O=c1c2ccccc2nc(-c2ccccc2)n1NC(=S)Nc1cccc(Cl)c1 | 7.45% | -27.1% | 3.65% | -71.7% | 28.7% | 0.55%
O=C(O)COc1ccc(C2CCCCC2)cc1 | 5.1% | 3.3% | -7.65% | 21.8% | -4.9% | -1.95%
COC(=O)c1cc(Cl)ccc1NC(=O)C1CCCCC1 | 4.75% | 15.8% | 23% | 27.8% | 15.2% | 36%
O=C(O)CCCC1(CCCC(=O)O)OCCO1 | 9.6% | -4.45% | -22.9% | -60.5% | -13.8% | -2.8%
N#CCCN(CCc1ccccn1)CN1C(=O)c2ccccc2C1=O | 10% | -4.85% | -3.75% | -7.45% | 3.25% | -13.2%
CC(=N/O)/C(C)=C/c1ccccc1 | 10.1% | 7.3% | 1.4% | 8.4% | 6.25% | 2.7%
CCCC1CC(=O)NC1C(=O)O (stereo not drawn) | -8.75% | -7.85% | -6.85% | -21.9% | -5.25% | -24.4%
